What was measured:
[1] = molecular target: T1, Aspartate--tRNA(Asp/Asn) ligase (Mycobacterium tuberculosis (strain ATCC 25618 / H37Rv)) (UniProt P9WFW3); experiment: Assay for Asp RNA synthetase-1 from Mycobacterium tuberculosis; format: functional; design: scale not given: direction of the effect not stated beside the values; conditions: 30 µM; also: in the data most compounds retested in dose-response had high values
T1 sequence (whole entry): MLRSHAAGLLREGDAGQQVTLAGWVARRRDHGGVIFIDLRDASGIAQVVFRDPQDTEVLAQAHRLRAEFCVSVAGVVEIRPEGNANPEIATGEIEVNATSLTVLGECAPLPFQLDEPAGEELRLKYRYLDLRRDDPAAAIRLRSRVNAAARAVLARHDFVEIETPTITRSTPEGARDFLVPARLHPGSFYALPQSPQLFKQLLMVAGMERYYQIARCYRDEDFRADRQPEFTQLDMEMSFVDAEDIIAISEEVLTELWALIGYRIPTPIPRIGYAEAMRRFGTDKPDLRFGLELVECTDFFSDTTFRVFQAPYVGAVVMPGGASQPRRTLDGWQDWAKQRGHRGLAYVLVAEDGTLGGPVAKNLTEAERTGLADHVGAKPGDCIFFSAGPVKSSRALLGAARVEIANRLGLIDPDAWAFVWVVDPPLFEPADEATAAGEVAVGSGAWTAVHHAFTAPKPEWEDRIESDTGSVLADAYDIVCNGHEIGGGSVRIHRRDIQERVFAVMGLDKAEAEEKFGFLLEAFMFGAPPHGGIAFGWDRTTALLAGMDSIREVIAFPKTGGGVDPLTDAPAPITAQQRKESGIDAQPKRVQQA

[2] = molecular target: Shiga toxin 2 (Escherichia coli O157:H7) (UniProt P09385+P09386); experiment: E. coli 0.157:H7 Shiga Toxin SOP - stx2 screening assay; format: functional; design: scale not given: direction of the effect not stated beside the values; conditions: 30 µM

SMILES	Percent Effect [1]	Percent Effect [2]
CCOc1cc(C)nc(N2CCN(Cc3nccn3C)CC2)n1	-4.49%	5.04%
O=C(CCn1ccccc1=O)Nc1ccc(F)c(Cl)c1	5.06%	-7.92%
COCc1ccccc1CNc1cc(N2CCCC2CO)ncn1 (stereo not given)	-1.49%	-4.23%
CC(C)(C)c1nnc(CN2CCCC(Cn3cncn3)C2)o1 (stereo not given)	0.322%	13%
CCc1cnc2c(c1NCc1ccncc1)c(=O)n(C)c(=O)n2C	-0.949%	-7.71%
Cc1ccsc1CNc1cc(N2CCCC2CO)ncn1 (stereo not given)	3.04%	-22.2%
Cn1cc(CC2CCN(C(=O)NCCc3cccc(O)c3)C2)cn1 (stereo not given)	-5.03%	-12.2%
CS(=O)(=O)N[C@@H]1CCO[C@]2(CCN(C(=O)C3=CCCC3)C2)C1	3.41%	-0.907%
Cc1ncc2c(n1)CN(CC(=O)Nc1ccncc1)CC2	-0.281%	5.69%
COc1ccc(CCN2CCCC(CN(C)Cc3ccc(C)o3)C2)cc1 (stereo not given)	-1.25%	-11.5%
CCn1nnc2c1C(COC)CN(C(=O)COc1ccccc1)C2 (stereo not given)	-1.42%	-31.2%
CCC(CC)c1cc(CNC(=O)N2CCCC(N(C)C)C2)on1 (stereo not given)	-1.74%	9.62%
O=C(Nc1nc2c(s1)CN(S(=O)(=O)C1CC1)CC2)c1c(F)cccc1F	-0.834%	2.22%
Cc1ccc(N2CC3(CCN(c4nccs4)C3)C2)nn1	-3.76%	-64.2%
Cc1nnn2c1COCC(CNC(=O)c1ccc3[nH]ccc3c1)C2 (stereo not given)	0.238%	-35.3%
Cn1nc(C2CN(C(=O)c3cscn3)C2)c2nccnc21	2.04%	8.15%
CS(=O)(=O)N1CCC(C(=O)NCCNc2ncccn2)CC1	-0.962%	-1.12%
Cc1ccc2cc(CNCCCO)c(=O)[nH]c2c1	-1.41%	-9.65%
CCOc1ncccc1NC(=O)N1CCN(c2cccc(C)c2C)CC1	1.92%	38.1%
Cn1cc(CN2CCC(F)(F)C3(CCN(c4cnccn4)C3)C2)cn1 (stereo not given)	-3.65%	-4.7%
O=C(COCc1ccccc1)N1CCC(OCc2cccnc2)CC1	-4.62%	11.5%
Cc1ccc(NC2CCN(C(=O)c3cnc(C)s3)CC2)nn1	-1.51%	-19.5%
Cc1nc(CN2CCOC(CN(C)c3cccnn3)C2)cs1 (stereo not given)	-1.09%	7.32%
COCCC1COC2(CCN(C(=O)c3ccco3)CC2)C1 (stereo not given)	-0.368%	-2.25%
CCC(CC)C(=O)N1CCC2(C1)CN(c1ccccc1)C(=O)CN2C (stereo not given)	-4.01%	-3.77%

SMILES	Percent Effect [1]	Percent Effect [2]
Cc1nccn1C1CCCN(C(=O)c2ccc(N3CCCC3)nn2)C1 (stereo not given)	2.5%	17.8%
CCc1ncncc1C(=O)NCCN1CCC(C)CC1	-3.79%	5.13%
CCc1c(C(=O)N2CCN(CC(N)=O)CC2)cnn1C(C)(C)C	-2.87%	2.77%
CCCc1nc(NCCCO)c2c(n1)c(C)nn2CC	-5.08%	-4.19%
Cc1cc(C)n(CC(=O)N2CCC(c3nc(C)no3)CC2)n1	3.56%	3.16%
CC(C)C(C(=O)N1CCCN(Cc2nccn2C)CC1)N1CCCC1 (stereo not given)	-3.15%	27%
O=C1CC2(CCN(CC3CC3)C2)CN1c1ccc2c(c1)OCO2 (stereo not given)	14.6%	-55.4%
Cc1nc(C2CCCN2C(=O)c2cc3c(s2)CCCC3)no1 (stereo not given)	-1.23%	23.4%
COc1ccc(OCc2nc(C(=O)N3CC(O)C3)co2)cc1	-0.0558%	-45.4%
COC(C(=O)N1CCCN(Cc2cscn2)CC1)c1ccccc1 (stereo not given)	0.144%	3.66%
Cc1nn(C)c(C)c1C1CCCN1C(=O)c1cnc2n[nH]c(C)c2c1 (stereo not given)	-5.16%	-21.8%
CC(C)(C)C(=O)NCCC(=O)NS(=O)(=O)c1ccc2c(c1)OCCO2	-10.1%	0.645%
Cn1cc(-c2nc(CN3CCN(CCO)CC3)cs2)cn1	-2.15%	22.1%
N#Cc1ccccc1CN1C[C@@H]2CC[C@H](C1)N(Cc1cscn1)C2=O	-3.02%	3.66%
Cc1ccc([C@]2(O)CC[C@H]3CN(Cc4cc(C)c(O)c(C)c4)C[C@H]32)nc1	3.29%	-2.26%
CS(=O)(=O)NC[C@]12COC[C@H]1CN(C(=O)c1ccccc1)C2	-2.14%	-16.8%
CCCNC(=O)CCC(=O)Nc1ccc(-n2cncn2)c(F)c1	-1.12%	5.57%
Cc1cnn(C2CCCN(C(=O)c3cc(C4CC4)on3)C2)c1 (stereo not given)	-1.95%	14.5%
COc1ccc(S(=O)(=O)NCc2cccnc2N(C)C)cc1F	-1.03%	-9.13%
O=C(c1ccco1)N1CCOCC2(CCN(C3CCOCC3)C2)C1 (stereo not given)	8.62%	-31.1%
Cc1[nH]ccc1C(=O)N1CCCC(c2nccn2Cc2cscn2)C1 (stereo not given)	-2.28%	4.58%
CCS(=O)(=O)N1CCC(c2cc3n(n2)[C@@H](C(F)(F)F)C[C@@H](C)N3)CC1	5.23%	13%
Cn1nc(C2CCCN(Cc3ccsc3)C2)c2nccnc21 (stereo not given)	-2.96%	-14.3%
O=C(Nc1cc(F)ccc1OCC1CCCO1)N1CCCC1 (stereo not given)	-3.7%	0.98%
CCc1nc(NCCCn2cccn2)c2c(n1)c(C)nn2C	-0.755%	-14.3%
